Hits are enriched below; roughly 18% of the tested compounds scored in any of these assays.
TDP1 block – qHTS Assay for Inhibitors of Tyrosyl-DNA Phosphodiesterase (TDP1); Tyrosyl-DNA phosphodiesterase 1 (Homo sapiens), Q9NUW8; recombinant TDP1, AlphaScreen DNA substrate cleavage; Potency, µM (top dose mostly 130 µM), for inactives: at the top dose activity change, negative = inhibition, actives largely listed as inhibitors; hit rate 0.28% among 350,000; AID 485290, 2010; further: potency means the concentration at half of the fitted maximal effect; nearly all actives have a fitted effect of over 40% in size
Target sequence (Q9NUW8 whole entry, looked up): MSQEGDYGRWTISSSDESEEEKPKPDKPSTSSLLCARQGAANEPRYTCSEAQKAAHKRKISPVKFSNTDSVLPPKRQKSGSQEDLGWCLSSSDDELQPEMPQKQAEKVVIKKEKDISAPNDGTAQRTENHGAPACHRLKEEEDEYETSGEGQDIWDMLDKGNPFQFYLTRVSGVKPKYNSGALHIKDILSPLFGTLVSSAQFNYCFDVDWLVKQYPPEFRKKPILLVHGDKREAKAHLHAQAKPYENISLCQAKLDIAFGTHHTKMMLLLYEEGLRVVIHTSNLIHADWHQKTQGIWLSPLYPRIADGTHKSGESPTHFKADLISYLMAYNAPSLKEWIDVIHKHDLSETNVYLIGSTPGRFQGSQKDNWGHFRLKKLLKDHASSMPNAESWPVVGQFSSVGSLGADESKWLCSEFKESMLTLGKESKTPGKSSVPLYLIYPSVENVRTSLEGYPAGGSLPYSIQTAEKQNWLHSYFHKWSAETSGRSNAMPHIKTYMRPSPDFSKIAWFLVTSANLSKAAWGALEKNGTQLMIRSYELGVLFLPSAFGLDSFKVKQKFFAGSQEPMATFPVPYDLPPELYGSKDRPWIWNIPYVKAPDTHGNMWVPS
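Enzyme-compound mixtures sat 15 min at room temperature, followed by a 5 min reaction with 15 nM final substrate and 10 min with AlphaScreen beads. Recombinant human Tdp1 was used at 1 nM final.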
Six1-Eya2 blk – qHTS Assay for Inhibitors of the Six1/Eya2 Interaction; AID 651725, 2012; Homeobox protein SIX1 (Homo sapiens) + Protein phosphatase EYA2 (Homo sapiens), …; hit rate 0.56% among 360,000; AlphaScreen GST-Six1/His-Eya2 binding, biochemical; stronger effect = lower value; activity change, % (no concentration beside the values); in the data active means activity change below about -65%; inconclusive means mostly about -30% to -63%
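AlphaScreen with GST-Six1 and His-Eya2 (5X mix: 250 nM and 500 nM), glutathione donor and nickel acceptor beads; buffer 50 mM Tris pH 8.0, 300 mM NaCl, 1 mM TCEP; 1 h at 37 C in the dark.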
TDP1 cell noCPT – qHTS for Inhibitors of human tyrosyl-DNA phosphodiesterase 1 (TDP1): qHTS in cells in absence of CPT | DT40 Tdp1-/- hTDP1 cells, no CPT, ATP luminescence, 48 h | Potency, µM (doses to about 46.2 µM), for inactives: top-dose activity change, negative = growth inhibition, actives largely listed as inhibitors | hit rate 15% among 420,000; further: potency means the concentration at half of the fitted maximal effect; nearly all actives have a fitted effect of over 55% in size
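No-CPT arm: Tdp1-/-;hTDP1 DT40 cells (400/well) plus compounds, incubated ≥48 hr at 37 °C. Readout CellTiter-Glo luminescence.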
TDP1 cell CPT – qHTS for Inhibitors of human tyrosyl-DNA phosphodiesterase 1 (TDP1): qHTS in cells in presence of CPT | Potency, µM (series often up to 46.2 µM), for the others: at the highest dose activity change, negative = growth inhibition, actives largely listed as inhibitors | hit rate 12% among 420,000 | AID 686979, 2013 | chicken DT40 Tdp1-/-;hTDP1 cells + 20 nM CPT, ATP luminescence, 48 h; further: potency means the concentration at half of the fitted maximal effect; nearly all actives have a fitted effect of over 55% in size
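Cell growth measured by CellTiter-Glo luminescence after a minimum 48 h, 37 C compound exposure with 20 nM CPT in Tdp1-knockout DT40 cells stably expressing hTDP1, seeded 400/well; qHTS titration format.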
CtBP-E1A inh – qHTS Assay for Inhibitors of the CtBP/E1A Interaction; activity change, % (no concentration beside the values); AlphaScreen GST-E1A/His-CtBP binding, 1536-well; stronger effect = lower value; hit rate 0.49% among 340,000; in the data active means activity change below about -65%; inconclusive means mostly about -30% to -63%
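AlphaScreen with 125 nM GST-E1A and 125 nM His-CtBP (5X stocks) in Tris pH 8.0, 300 mM NaCl, BSA, Tween 20, TCEP. Compounds preincubated 2 h at 37 deg C, then glutathione donor/nickel acceptor beads added for 1 h at 37 deg C in dark.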
IL1B secr inh – qHTS for Inhibitors of Inflammasome Signaling: IL-1-beta AlphaLISA Primary Screen; THP-1 LPS/ATP IL-1B secretion, AlphaLISA, 16 h; stronger effect = lower value; activity change, % at 57.5 µM; hit rate 4.7% among 360,000; in the data active means activity change below about -50%; inconclusive means mostly about -30% to -49%
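Secreted IL-1B measured by AlphaLISA bead assay after 16 h compound exposure of THP-1 cells; compounds (final up to 57.5 uM) added 1 h before LPS (250 ng/mL) and ATP (1.25 mM) stimulation; lower signal means less secretion.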
The depositor's hits bear a star; ? = inconclusive; · = not tested or not shown; [ ] = dose if it differs, or a comment. Unless noted, the call rests on the fitted dose curve; in most records, active means well fitted curve in the direction sought with a large enough effect; inconclusive means small, poorly fitted or top-dose-only effect, or another doubt; inactive means no such curve, though single readings can be large; an effect the other way counts as inactive or inconclusive. On the % scale 0 is the no-effect control and ±100 the full control effect.

SMILES	TDP1 block	Six1-Eya2 blk	TDP1 cell noCPT	TDP1 cell CPT	CtBP-E1A inh	IL1B secr inh
O=C(CSc1nnc(SCc2ccc(Cl)cc2)s1)N1CCOCC1	-7%	2	-16%	-3%	6	-17
Cc1ccc(N2C(=O)CCSC23C(=O)N(Cc2ccccc2)c2ccccc23)cc1 (stereo not drawn)	4%	·	16µM*	?	·	·
CCCCNS(=O)(=O)c1cc(-c2nn(C)c(=O)c3ccccc23)ccc1C	·	-9	-1%	?	-13	-65*
C=CCC(C)(NCc1ccccc1)C(=O)OCC (stereo not drawn)	-6%	·	·	·	·	·
COc1ccc(-c2cc(C(=O)N3CCN(c4ncccn4)CC3)c3ccccc3n2)c(OC)c1	6%	-8	23µM*	?	-21	7
CC(C)c1nc2ccc(C(=O)NCCCN3CCN(c4ccc(F)cc4)CC3)cc2o1	8%	·	?	?	·	·
CCCCN(C)C(=O)C1CCCN(S(=O)(=O)c2ccc3c(c2)oc(=O)n3C)C1 (stereo not drawn)	·	3	-11%	?	5	-5
CCN(CC)CCCNC(=O)c1sc2ncn(CC(=O)Nc3ccc(C)c(Cl)c3)c(=O)c2c1C	3%	9	?	?	·	-15
O=C1[C@H]2[C@@H](c3ccccc3)N[C@]3(CCCN(Cc4ccc(C(F)(F)F)cc4)C3=O)[C@H]2C(=O)N1Cc1ccccc1	·	-21	?	18µM*	-4	-28
CN(C)c1oc(/C=C/c2ccc(F)cc2)nc1C#N	5%	·	-18%	-22%	·	·
CN(c1ccccc1)S(=O)(=O)c1cccc(NC(=O)CSc2ncn[nH]2)c1	7%	1	5.8µM*	8.2µM*	2	23
CNC(=O)/C(C#N)=C/c1c(N2CC(C)OC(C)C2)nc2ccccn2c1=O (stereo not drawn)	3%	3	-24%	3%	2	0
Cc1ccc(C(=O)CN(CCCC(N)=O)C(=O)c2ccncc2)cc1	-3%	10	8%	0%	-1	24
Cn1c(CNc2cccc(C(F)(F)F)c2)n[nH]c1=S	-7%	0	-3%	?	·	12
CCCCNc1c(-c2ccc(SC(C)CC)cc2)nc2cnccn12 (stereo not drawn)	0%	31	8.2µM*	9.2µM*	-8	-72*
CCOCCCNC(=O)Nc1cc(C(=O)NCc2ccc(C(C)C)cc2)ccc1N1CCCC1	9%	·	?	26µM*	·	·
O=C(CCCCC(=O)NCCCc1ccccc1)NCCCc1ccccc1	·	-3	?	4%	·	2
O=C(NNc1ccccc1)Nc1cc(Cl)ccc1Cl	·	-7	-22%	-27%	-4	-97*
CN1/C(=C\C(=O)COC(=O)CN2C(=O)C3CC=CCC3C2=O)C(C)(C)c2ccccc21 (stereo not drawn)	2%	-2	18µM*	?	-1	59
Cc1ccc(-c2csc3ncnc(N4CCN(S(=O)(=O)c5ccc(C#N)cc5)CC4)c23)cc1	·	-2	16µM*	?	-2	7
CCOC(=O)c1nnc(-c2ccccc2)nc1N1CC(C)OC(C)C1 (stereo not drawn)	8%	0	-20%	-6%	7	-8
Cc1oc2ncn(CC(C)C)c(=O)c2c1C(=O)NCCCN(C)Cc1ccccc1	0%	·	-28%	-9%	·	·
O=C(CCOc1ccccc1F)N1CCN(c2ccccc2O)CC1	3%	5	16µM*	?	2	14
O=C(CSc1nc2cc(Cl)ccc2s1)N1CCCc2ccccc21	-8%	9	14µM*	?	7	-3
C=CCN=C1SCC(=O)N1S(=O)(=O)c1ccccc1	5%	6	-4%	5%	1	8
SMILES	TDP1 block	Six1-Eya2 blk	TDP1 cell noCPT	TDP1 cell CPT	CtBP-E1A inh	IL1B secr inh
Cc1ccn2c(NC(=O)c3cccs3)c(-c3ccccc3)nc2c1	-7%	-4	?	-25%	-2	-2
CC(C)[C@H](NS(=O)(=O)c1cccc(Cl)c1)C(=O)OCC(=O)N1CCN(c2ccccc2)CC1	3%	-6	26µM*	23µM*	-15	-11
CSc1nc2ncc(C#N)cn2n1	-1%	2	-16%	4%	-4	5
CCOc1cccc2sc(N3CCN(C(=O)c4ccc5c(c4)CCCC5)CC3)nc12	-3%	·	13µM*	18µM*	·	·
COc1ccc(/C=C/C(=O)Nc2ccc3nc(N4CCC(C)CC4)cc(C)c3c2)cc1OC	6%	·	4.6µM*	4.1µM*	·	·
CN(C)CCCNC(=O)C[C@H]1C[C@H](C(=O)N2CCCCC2)[C@@]2(CCc3ccccc3)c3[nH]c4ccc(Cl)cc4c3CCN2C1=O	4%[56.1 µM]	0	-15%	-21%	-23	-7
CCOc1cc(C(=O)OCC(=O)Nc2c(C)cccc2C)ccc1OCC(=O)N1CCOCC1	3%	1	-22%	10%	·	4
COc1cccc(C(=O)Nc2cccc(NC(=O)c3ccc(Cl)cc3Cl)c2)c1	1%[12.3 µM]	·	?	?	·	·
N=c1sccn1CC(=O)Nc1cccc(S(N)(=O)=O)c1	5%	-2	11%	8%	-3	-24
Cc1ccc(CCNC(=O)C2CCCN(c3ncnc4c3nc3n4CCCCC3)C2)cc1 (stereo not drawn)	6%	3	-19%	?	0	16
Cc1ccc(S(=O)(=O)N2[C@H](CC(=O)c3ccccc3)OC[C@@H]2C(C)C)cc1	·	12	?	?	-23	1
CCOC(=O)c1c(C)[nH]c(CCC(=O)NCc2ccc(OC)cc2OC)c1C	3%	·	16µM*	?	·	·
Cc1nnc(SCc2nc(-c3ccc(Cl)cc3)no2)n1-c1ccc(F)cc1	4%	·	26µM*	?	·	·

From PubChem BioAssay
